These sequences were tested on RXRa DBDmut IVT, anti-RXR (DBD mutation: RXRa K156A/R161A, NR concentration 90 nM) (assay: PBM binding z-score (relative to random genomic background probes); higher = stronger binding; sequences stand for … in GC…GCGATTGACAGCGTAGAATGAAGG).
Procedure, shortened: (§1)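 Ligand-free nuclear receptor dimers were bound for 1 h to custom Agilent 4×180K protein-binding microarrays. Detection used antibodies against each partner (one per run). Binding z-scores rest on regression-normalized fluorescence, with random background probes as the reference.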

Sequence | PBM binding z-score
ATATGTAGGTTAAGGGTCATTCATGTTGGTTCGC | 2.3
TTACTAAGGTGAGCTGAGGTCGTTGATCCAACTC | 0.464
CAAACTAGGTCAAGGTCAAAGCCGGTTTGTGCCA | 2.67
CCTACTGGTCCAAAAAGGTCATTGATGCCGATAA | 1.56
TCATATACGTAAAAGGTGAAAGTCGGTGTGGTAA | 1.98
ACTAGCAGGCCAAGTTTGGGTTACTCAAACAAAG | -0.22
ATCTCTGGGTAAAGTTCAGTGAAAGATCGATAGA | 1.43
CCTGCTAGGTCAATTGTCAGCTAAAGCAGCTCGC | 1.77
ACTATTAGTTGACTTAGGGCAACCTATACGACGC | 0.811
CGAACTAGGTCTTCCAGGACAGTGAATACATTGA | 0.373
CCTTGCGGGTCACTCCAGGTTATAGCATCGGAGT | 1.43
CCGAGTAGGCTATGGGGCATTCAGGCAACGGTGA | -0.62
CAGCCTAGGTCAGGGCCAGAATAGGAGGAACGTT | -0.145
AGTAAAAGTTCATCTAGGTAACGTAAGATATGCT | 4.63
CATAAAGGGTCAGCTAGGCCAGAGTAGGGACGGC | 1.52
CGAACTAGGTCAAGGACACTGAATCTCCGCACGC | 1.55
GTACCAAGGTGAATAGGTCGTTTATGAGTAGGCG | 0.0866
AGTCAAAGTTCAGGACGAGGTAACGCAAAGCACG | 2.81

The sequences below were run on RXRa homodimer (NR concentration 180 nM) in the same assay as above.
Procedure, shortened: as §1

Sequence | PBM binding z-score
AGTATGAGGTTATTAAGATCAGGGAATTGCGGTC | 1.53
TCTTGTAGATCAACAGGAGGTTTAGAAAGATCGA | -0.0846
TCGAGTAGGTTAGTCGGGTCATTCAGCCAACATA | 2.1
CCTCGGAGGAAAACAGGAGGTCAGAGCTGCCAGA | 1.63
CCTACTGGGCCATAGGTCATTGATTCCAATGCTC | 2.63
CCTAGTTGGACAGGAGGTCACACACCGGATATGA | 3.96
CATAGTTGGTCAGGAGGTCACACACCGGATATGA | 4.6
CCTTACGGGTCACGAGGTAATAGCACGACGAGCG | 6.56
TGGAGTAGGTTACCAATGGGGCATTCAGCTTTCT | 0.605
GCGACTGGGGCAAAGCAGTTTACCATAAGGTTGG | -0.0226
CCTTACGGGTCACTGACAGGTTATAACATTTGGA | 5.31
CTCGAAAGGGCGGTTGAGGTGAGTATACGGATAA | -0.0679
CTCGAAAGGTCGCTTGAGGTGAGTATACGGATAA | 3.66
CCTACTGGGCCAAAAAGGTCGTTGATGCCGATAA | 1.38
CCGACAGGGGCAAGGTTACCATAACGCACAGCCA | 1.58
CCTAGTTGGTCAGGAGGTCACCCACCGGATATGA | 4.2
GCATATAGGTAATACAAGGTGTAAGTCCGATTGT | 0.0841
AACTCTAGGTAACAAGTTCAGTGAAAGAGAGGAC | 0.731
CCTGCTAGGCCATGGTCAGCTAATCTACAGTATG | -0.245
AGTCAAAGTTAATCTAGGTAACGTAAGATATGCT | 0.0123

Sequence | PBM binding z-score
CATACAGGGTCAGCTAGGTCAGAGTAGGGACGGC | 4.95
CCTAGCAGGCCAATCTGGGTCAGTCAAGGCTTGA | -0.197
ATATGTAGGTTAAGGGTCATTCATGTTGGTTCGC | 6.14
TTACTAAGGTGAGCTGAGGTCGTTGATCCAACTC | 1.52
CAAACTAGGTCAAGGTCAAAGCCGGTTTGTGCCA | 5.67
CCTACTGGTCCAAAAAGGTCATTGATGCCGATAA | 4.74
TCATATACGTAAAAGGTGAAAGTCGGTGTGGTAA | 2.01
ACTAGCAGGCCAAGTTTGGGTTACTCAAACAAAG | -0.21
ATCTCTGGGTAAAGTTCAGTGAAAGATCGATAGA | 1.57
CCTGCTAGGTCAATTGTCAGCTAAAGCAGCTCGC | 1.41
ACTATTAGTTGACTTAGGGCAACCTATACGACGC | 0.654
CGAACTAGGTCTTCCAGGACAGTGAATACATTGA | -0.0434
CCTTGCGGGTCACTCCAGGTTATAGCATCGGAGT | 3.78
CCGAGTAGGCTATGGGGCATTCAGGCAACGGTGA | -0.38
CAGCCTAGGTCAGGGCCAGAATAGGAGGAACGTT | 1.6
AGTAAAAGTTCATCTAGGTAACGTAAGATATGCT | 3.77
CATAAAGGGTCAGCTAGGCCAGAGTAGGGACGGC | 4.42
CGAACTAGGTCAAGGACACTGAATCTCCGCACGC | 2.66
GTACCAAGGTGAATAGGTCGTTTATGAGTAGGCG | 2
AGTCAAAGTTCAGGACGAGGTAACGCAAAGCACG | 3.06

These sequences were tested on THRa:RXRa (NR concentration 90 nM, RXRa partner concentration 90 nM) in the same assay as above.
Procedure, shortened: as §1

Sequence | PBM binding z-score
AGTATGAGGTTATTAAGATCAGGGAATTGCGGTC | 2.27
TCTTGTAGATCAACAGGAGGTTTAGAAAGATCGA | -0.426
TCGAGTAGGTTAGTCGGGTCATTCAGCCAACATA | 3.06
CCTCGGAGGAAAACAGGAGGTCAGAGCTGCCAGA | 2.06
CCTACTGGGCCATAGGTCATTGATTCCAATGCTC | 1.61
CCTAGTTGGACAGGAGGTCACACACCGGATATGA | 3.41
CATAGTTGGTCAGGAGGTCACACACCGGATATGA | 3.46
CCTTACGGGTCACGAGGTAATAGCACGACGAGCG | 3.52
TGGAGTAGGTTACCAATGGGGCATTCAGCTTTCT | 0.403
GCGACTGGGGCAAAGCAGTTTACCATAAGGTTGG | 0.718
CCTTACGGGTCACTGACAGGTTATAACATTTGGA | 3.12
CTCGAAAGGGCGGTTGAGGTGAGTATACGGATAA | 4.21
CTCGAAAGGTCGCTTGAGGTGAGTATACGGATAA | 5.16
CCTACTGGGCCAAAAAGGTCGTTGATGCCGATAA | 1.26
CCGACAGGGGCAAGGTTACCATAACGCACAGCCA | 1.37
CCTAGTTGGTCAGGAGGTCACCCACCGGATATGA | 3.47
GCATATAGGTAATACAAGGTGTAAGTCCGATTGT | 1.3
AACTCTAGGTAACAAGTTCAGTGAAAGAGAGGAC | 1.4
CCTGCTAGGCCATGGTCAGCTAATCTACAGTATG | -0.0916
AGTCAAAGTTAATCTAGGTAACGTAAGATATGCT | 2.91

Sequence | PBM binding z-score
CATACAGGGTCAGCTAGGTCAGAGTAGGGACGGC | 4.07
CCTAGCAGGCCAATCTGGGTCAGTCAAGGCTTGA | 2.97
ATATGTAGGTTAAGGGTCATTCATGTTGGTTCGC | 3.43
TTACTAAGGTGAGCTGAGGTCGTTGATCCAACTC | 4.79
CAAACTAGGTCAAGGTCAAAGCCGGTTTGTGCCA | 4.39
CCTACTGGTCCAAAAAGGTCATTGATGCCGATAA | 3.35
TCATATACGTAAAAGGTGAAAGTCGGTGTGGTAA | 1.36
ACTAGCAGGCCAAGTTTGGGTTACTCAAACAAAG | 0.547
ATCTCTGGGTAAAGTTCAGTGAAAGATCGATAGA | 1.11
CCTGCTAGGTCAATTGTCAGCTAAAGCAGCTCGC | 2.02
ACTATTAGTTGACTTAGGGCAACCTATACGACGC | 1.72
CGAACTAGGTCTTCCAGGACAGTGAATACATTGA | 1.71
CCTTGCGGGTCACTCCAGGTTATAGCATCGGAGT | 4.98
CCGAGTAGGCTATGGGGCATTCAGGCAACGGTGA | -0.343
CAGCCTAGGTCAGGGCCAGAATAGGAGGAACGTT | 1.84
AGTAAAAGTTCATCTAGGTAACGTAAGATATGCT | 3.05
CATAAAGGGTCAGCTAGGCCAGAGTAGGGACGGC | 2.65
CGAACTAGGTCAAGGACACTGAATCTCCGCACGC | 3.49
GTACCAAGGTGAATAGGTCGTTTATGAGTAGGCG | 1.95
AGTCAAAGTTCAGGACGAGGTAACGCAAAGCACG | 3.75
